Inconclusive results are not listed. Active and inactive are the calls of the source. Calls follow the shape of the dose curve; as a rule, active = well fitted curve in the direction sought with a large enough effect; inconclusive = small, poorly fitted or top-dose-only effect, or effect the other way, or another doubt; inactive = no such curve, though single readings can be large or run the other way.

Sequence of Alpha-galactosidase A (Homo sapiens) (P06280 32-429 limits assumed): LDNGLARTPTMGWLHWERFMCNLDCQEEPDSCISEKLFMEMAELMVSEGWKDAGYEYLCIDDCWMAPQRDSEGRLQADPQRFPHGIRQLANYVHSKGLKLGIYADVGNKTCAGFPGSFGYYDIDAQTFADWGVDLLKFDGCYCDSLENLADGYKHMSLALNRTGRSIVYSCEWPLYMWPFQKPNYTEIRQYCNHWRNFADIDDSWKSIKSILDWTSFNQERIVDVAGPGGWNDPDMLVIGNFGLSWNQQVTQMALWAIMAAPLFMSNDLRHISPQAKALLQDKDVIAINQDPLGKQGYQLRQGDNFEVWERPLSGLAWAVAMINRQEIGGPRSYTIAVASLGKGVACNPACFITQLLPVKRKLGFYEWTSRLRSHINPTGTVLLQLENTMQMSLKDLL

In the experiment the target is Alpha-galactosidase A (Homo sapiens) (UniProt P06280). Nature of the experiment: Confirmation of Inhibitors of Human alpha-Galactosidase Using Spleen Homogenate. The settings on record: alpha-galactosidase enzyme activity; series mostly up to 56.2 µM. In outline:
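Human spleen homogenate (1 ug) with 1 mM 4-methylumbelliferyl-alpha-D-galactopyranoside in citrate-phosphate pH 5.0, 0.01% Tween-20, 37C 40 min; compounds 0.5 nM–58 uM final. Stopped at pH 10, fluorescence Ex 365/Em 440; AC50 from Hill fits.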
In the case of `CN(C)N=C1c2cc(S(=O)(=O)N3CCOCC3)ccc2-c2ccc(S(=O)(=O)N3CCOCC3)cc21`, the molecule was called inactive.

As for `Nc1cccc(S(=O)(=O)N2CCOCC2)c1`, the result was inactive.

Take `CCCC1(C)Nc2ccccc2-c2nc3ccccc3n21` (configuration not stated): the result was inactive.

As for `CC(=O)c1ccc(NC(=O)COc2ccccc2-c2nc(C)no2)cc1`, the call was inactive.

With `Cc1sc(-c2cc3ccccc3oc2=O)nc1-c1ccc(Cl)cc1`, the molecule was called inactive.

With `COc1cccc2cc(-c3nc(-c4ccccc4)c(C)s3)c(=O)oc12`, the molecule was classed as inactive.

Regarding `COc1ccc(C2C3=C(CCCC3=O)N(CC(=O)O)C3=C2C(=O)CCC3)cc1Cl`, the outcome was inactive.

As for `COCCNc1c(-c2ccc(O)cc2)nc2ccc(Cl)cn12`, the molecule was classed as inactive.

With `O=C(/C=C/c1ccc(O)c(O)c1)c1ccc(O[C@@H]2O[C@H](CO)[C@@H](O)[C@H](O)[C@H]2O)c(O)c1O`, the molecule was classed as inactive.

Regarding `COc1ccc(C2C(C(=O)c3ccco3)=C(O)C(=O)N2CC2CCCO2)c(OC)c1` (configuration not stated), the outcome was inactive.

As to `COc1ccc(OC)c(/C=C/C(=O)N(C)CC(=O)Nc2ccc(C)cc2)c1`, the outcome was inactive.

On to `CC(=O)NNc1nc2ccccc2s1`, for which the call was inactive.

As to `COc1ccc(-n2cc(CNCCc3ncc(C)[nH]3)c(-c3ccccc3Cl)n2)cc1`, the call was inactive.

As for `CCCCn1c(CN2CCN(c3cccc(Cl)c3)CC2)nc2c1c(=O)n(C)c(=O)n2C`, the outcome was inactive.

For `COc1cccc2cc(-c3nc(-c4ccc(C)cc4)c(C)s3)c(=O)oc12`, the outcome was inactive.

In the case of `Oc1ccc(NCc2ccccc2OCc2ccccc2)cc1`, the outcome was inactive.

In the case of `O=C(c1ccccc1)N1CCN(C(=O)N(c2ccccc2)c2ccccc2)CC1`, the call was inactive.

Take `COC(=O)CSc1ccc(C#N)c(SCC(=O)OC)c1`: the outcome was inactive.

Take `CCc1sc(-c2cc3ccc(O)cc3oc2=O)nc1-c1cc(C)ccc1C`: the call was inactive.

Consider `C=CCCCCCCCCCCCc1ccco1`, for which the result was inactive.

Turning to `C=CCn1c2ccccc2c2nnc(SCC(=O)NC(C(=O)OC)C(C)C)nc21` (configuration not stated), the outcome was inactive.

For the molecule `CCC1C(=O)NCCN1Cc1nc(-c2ccc(C)s2)oc1C` (configuration not stated), the result was inactive.

With `O=C(O)c1c[nH]c2ccc(S(=O)(=O)N3CCOCC3)cc12`, the molecule was called inactive.

`Cc1[nH]nc2c1C(c1ccc(OC(=O)c3ccco3)cc1)C(C#N)=C(N)O2` (configuration not stated): the molecule was called inactive.

For `Cc1nnc(SCC(=O)Nc2ccc3c(c2)COC3=O)n1-c1ccccc1`, the result was inactive.

As to `CC(C)Cn1c(SCC(=O)N2CCN(S(=O)(=O)c3ccccc3)CC2)nc2ccccc21`, the outcome was inactive.

In the case of `CCc1sc(-c2cc3cc(Cl)ccc3oc2=O)nc1-c1ccccc1`, the molecule was called inactive.

On to `Nc1cnc(Nc2ccc(Br)cc2)nc1N`, for which the molecule was classed as inactive.

With `O=S(=O)(c1cccc(Cl)c1)N1CCOCC1`, the outcome was inactive.

With `COc1ccc(-c2nnc(NC(=O)CSc3ccc(Cl)cc3)s2)cc1`, the result was inactive.

In the case of `COC(=O)c1ccccc1S(=O)(=O)N1CCOCC1`, the molecule was classed as inactive.

On to `O=C(NCCCN1CCOCC1)c1cccs1`, for which the call was inactive.

`OC[C@H]1NC[C@@H](O)[C@@H](O)[C@@H]1O`: the molecule was called inactive.

As to `Cc1sc(-c2cc3cc(Br)ccc3oc2=O)nc1-c1ccccc1`, the molecule was called inactive.

Regarding `Cc1[nH]n(C(N)=S)c(=O)c1N=Nc1ccc2ccccc2c1`, the outcome was inactive.

For `Cn1c(=O)c2c(nc(NCc3ccc4c(c3)OCO4)n2Cc2ccc(F)cc2)n(C)c1=O`, the molecule was called inactive.

As for `NN=C1c2cc(S(=O)(=O)NCCO)ccc2-c2ccc(S(=O)(=O)NCCO)cc21`, the molecule was called inactive.

(Values after PubChem BioAssay AID2108 (National Center for Advancing Translational Sciences (NCATS), 2009).)
